Experimental data as given in article PMC5540273 (PLoS ONE, 2017).

How the values were obtained:
Settings in all cases: concentration: 1 μM, replicates: in singlicate; n = 1
[1] = tested on: STK36
[2] = tested on: STK39
[3] = tested on: SYK
[4] = tested on: SgK110
[5] = tested on: T1, TAK1
T1 construct: gene MAP3K7

[6] = tested on: TAOK1
[7] = tested on: TAOK2
[8] = tested on: TAOK3
[9] = tested on: TBK1
[10] = tested on: TEC
[11] = tested on: TESK1
[12] = tested on: TGFBR1
[13] = tested on: TGFBR2
[14] = tested on: TIE1
[15] = tested on: T2, TIE2
T2 construct: gene TEK

[16] = tested on: TLK1
[17] = tested on: TLK2
[18] = tested on: TNIK
[19] = tested on: TNK1
[20] = tested on: TNK2
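Note: KINOMEscan kinase panel screen.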

SMILES	%Inh [1] [%]	%Inh [2] [%]	%Inh [3] [%]	%Inh [4] [%]	%Inh [5] [%]	%Inh [6] [%]	%Inh [7] [%]	%Inh [8] [%]	%Inh [9] [%]	%Inh [10] [%]	%Inh [11] [%]	%Inh [12] [%]	%Inh [13] [%]	%Inh [14] [%]	%Inh [15] [%]	%Inh [16] [%]	%Inh [17] [%]	%Inh [18] [%]	%Inh [19] [%]	%Inh [20] [%]
Cl.Cl.NCC(NC(=O)c1cc(-c2ccccc2)c(-c2ccnc3[nH]ccc23)s1)c1ccccc1 (stereo not shown) [GSK1321561]	29	8	5	0	35	4	0	0	24	11	16	0	0	13	0	54	0	86	0	7
Nc1n[nH]c2cnc(-c3ccccc3)cc12 [SB-642124]	0	0	0	50	0	51	9	7	1	68	22	27	58	100	0	25	0	39	0	38
Cc1cccc(Nc2nc(N[C@H]3CCNC3)ncc2C(N)=O)c1.Cl [GSK2197149]	10	9	81	0	90	39	0	5	18	0	23	0	0	0	0	20	0	78	47	6
CNC(=O)c1ccccc1Nc1nc(Nc2ccc(N3CCOCC3)cc2)ncc1Cl.Cl [GSK1576028]	85	54	87	90.5	96.1	98.8	83	94.2	93.1	99	26	93	0	100	97.9	52	57	76	100	98.2
COc1ccc(-c2coc3ccc(-c4nnc(SCc5ccc(OC)c(C(F)(F)F)c5)o4)cc23)cc1	29	0	0	4	0	0	0	0	11	18	0	6	25	0	0	17	0	3	9	8
CCn1c(-c2nonc2N)nc2c(C#CC(C)(C)O)ncc(OCCCCN)c21.O=C(O)C(F)(F)F.O=C(O)C(F)(F)F [GSK507274]	0	11	4	0	0	40	8	0	31	0	57	0	0	5	44	0	0	0	0	11
COc1cc(Nc2nccc(N3CCC(NC(=O)c4cc5ccccc5s4)C3)n2)cc(OC)c1OC (stereo not shown) [GSK1379760]	32	0	52	0	12	0	0	0	3	10	9	0	0	35	0	8	18	0	0	15
COc1cc(Nc2nccc(N3CCC(NC(=O)Nc4cccc(C(C)=O)c4)C3)n2)cc(OC)c1OC (stereo not shown) [GSK1379753]	30	0	28	0	0	0	0	0	28	0	1	0	0	27	1	0	0	0	21	19
Cn1cc(-c2ccc3c(c2)CCN3C(=O)Cc2cccc(Cl)c2)c2c(N)ncnc21 [GSK2606590]	0	9	38	0	42	0	0	0	27	4	52	0	0	92.3	45	0	0	7	11	0
Cc1cccc(NC(=O)Nc2ccc(Oc3ncnc4ccn(C)c34)cc2)c1	0	0	0	0	0	0	20	0	6	0	0	0	0	59	2	0	0	8	0	5
CC(=O)N1CCN(c2ccc(Nc3nccc(-c4sc(C(C)C)nc4-c4cccc(NS(=O)(=O)c5cccc(Cl)c5)c4)n3)cn2)CC1 [GSK1660437]	99.8	19	61	0	41	0	0	3	2	21	66	76	79	76	96.8	0	0	10	95.6	28
CSc1cccc2c(-c3ccncn3)c(-c3ccc(F)cc3)nn12 [GW514786]	38	10	42	0	9	0	0	0	8	0	31	28	24	6	0	0	0	0	8	6
Nc1ncc(-c2ccc3nccc(-c4ccncc4)c3c2)cc1S(=O)(=O)N1CCOCC1 [GSK1627798]	0	0	12	0	0	0	0	0	10	9	2	0	5	3	0	0	0	0	0	11
COc1ccc(Nc2nccc(N3CCC(NC(=O)Nc4cccc(OC)c4)C3)n2)cc1 (stereo not shown) [GSK1379742]	0	5	25	0	0	0	0	0	6	1	36	0	9	0	0	0	0	0	0	12
Nc1ncc(-c2cccnc2)c2scc(-c3ccc4c(c3)CCN4C(=O)Cc3ccccc3)c12 [GSK683281]	87	4	34	1	7	0	4	0	14	17	33	0	0	92.5	57	0	0	55	19	59
Cc1ccc(C)c(NC(=O)NC2CCN(c3ccnc(Nc4ccc(F)cc4)n3)C2)c1 (stereo not shown) [GSK1379720]	5	10	16	11	0	0	0	0	0	2	28	12	0	0	0	0	0	0	0	21
O=C(Nc1cccc(-c2nn3ccccc3c2-c2ccnc(Nc3cccc(C(F)(F)F)c3)n2)c1)c1c(F)cccc1F [GSK292658]	97.8	0	37	68	0	27	3	30	8	83	0	6	0	31	0	0	0	0	75	22
CCn1c(-c2nonc2N)nc2c(C#CC(C)(C)O)nc(OC[C@H](N)c3ccccc3)cc21 [GSK943949]	0	5	2	0	18	64	27	3	0	0	0	9	0	0	0	2	0	4	0	8
COc1cccc(NC(=O)NC2CCN(c3ccnc(Nc4cc(OC)c(OC)c(OC)c4)n3)C2)c1 (stereo not shown) [GSK1379763]	0	0	28	0	0	0	0	0	38	5	1	4	0	28	0	10	0	0	0	9
O=C(Nc1cccc(Oc2ccc3nc(NC(=O)C4CC4)cn3n2)c1)c1ccccc1C(F)(F)F	4	11	0	0	0	0	34	0	39	5	17	9	0	16	14	0	3	9	55	4
